Test results reported in ChEMBL document CHEMBL3988442, “University of Dundee, Small-Polar-MMV Screening Library” (2021).
In all, about 48,000 compounds went through this assay and about 13,000 (27%) showed an effect of 50% or more. Some of the results follow.

Each molecule was assayed on Wolbachia pipientis (assay: Anti-Wolbachia Cell-Based Screen). Details: 5 µM.
Type: functional
Set-up: scale not given: in the data most compounds retested in dose-response had high values

Row | Structure (SMILES) | Percent Effect [%]
1 | Cc1cnc(C(=O)N2CCc3ncnc(C)c3CC2)cn1 | -11.83
2 | CCc1nnsc1C(=O)NCCn1nc2ccccn2c1=O | 6.254
3 | COC[C@@]12CC[C@@H](N3CCOCC3)C[C@H]1CCN(c1ncccc1C)C2 | -3.262
4 | COc1c(NC(=O)C(C)CCOc2ccccc2)c(C)nn1C (configuration not stated) | -7.796
5 | COCC(=O)N1CCN(c2ccc(C(=O)OC)cc2)CC1C (configuration not stated) | -2.487
6 | C=C(C)CN1CCC(NC(=O)NCCc2ccc(N(C)C)cc2)CC1 | -10.94
7 | CCC[C@H]1CN(S(=O)(=O)c2ccc(-c3c(C)noc3C)s2)C[C@@H]1N | -6.038
8 | CCNC(=O)N1C[C@@H]2OCC(=O)N(C)[C@@H]2C1 | -7.352
9 | COc1ncccc1C(Cc1ccsc1)NC(=O)Cn1cccnc1=O (configuration not stated) | 115.2
10 | CCc1cc(CN(C)Cc2nc(-c3ccc(OC)cc3F)oc2C)on1 | -9.467
11 | Cc1cc(C)n(Cc2cc(C(=O)N3CCCCC3c3nccs3)n[nH]2)n1 (configuration not stated) | 94.44
12 | Cc1cc(CC2COc3ccccc3C2)cnc1N (configuration not stated) | -19.29
13 | O=C(C1CCCC1)N1CCCC(c2nc(O)cc(-c3ccncc3)n2)C1 (configuration not stated) | 85.76
14 | CC/C=C(/C)C(=O)NCc1ccnc(OC)c1 | -6.401
15 | O=C(CSc1ccc2c(c1)OCCO2)NS(=O)(=O)c1ccccc1F | 11.66
16 | Cc1ccc(C)c(CS(=O)(=O)Cc2ccn(C)c(=O)c2)c1 | 17.59
17 | c1ccc2oc(CCCN3CCOC(Cn4cncn4)C3)nc2c1 (configuration not stated) | 115.2
18 | CCC1CN(C(=O)c2ccccc2N(C)C)CCN1C(C)C (configuration not stated) | -1.815
19 | N#Cc1cccc(C(=O)N2CCn3c(Cn4cncn4)cnc3C2)c1 | 83.01
20 | COc1cc(NCC(c2ccccn2)N2CCOCC2)ncn1 (configuration not stated) | -14.18
21 | CCN(CC)CCC(=O)N1CCc2c(nc(N(C)C)nc2N(C)C)C1 | -0.6304
22 | CC(=O)N1CCC2(CC1)CC(N1CCOCC1)c1ccc(C)cc12.O=C(O)C(F)(F)F (configuration not stated) | 0.6002
23 | COc1cc(C)sc1C(=O)N1CCC(Nc2cccnc2)CC1 | -10.68
24 | CC[C@H](C)[C@H](NC(=O)Cc1csc(-c2cccc(Cl)c2)n1)C(=O)O | -0.2804

Row | Structure (SMILES) | Percent Effect [%]
25 | NC(=O)c1cnc(NCC(=O)NCc2ccccc2)c(Cl)c1 | -2.32
26 | CCN(CC1CCCO1)C(=O)Nc1cc(C(N)=O)ccc1OC (configuration not stated) | 103.2
27 | CCOCCNC(=O)CCC1CCCO1 (configuration not stated) | -23.31
28 | CSc1ccc(NC(=O)COCc2ccccc2)nc1 | -20.64
29 | CC(C)NC(=O)N1CCN2C(=O)OC[C@H]2C1 | -2.318
30 | Cc1ccccc1CSc1nc(N)cc(N2CCOCC(CO)C2)n1 (configuration not stated) | 4.884
31 | Cn1ccnc1CNC[C@H]1Cn2cc(-c3ccccc3)nc2CO1 | -17.11
32 | CCC(=O)N1CCCN(Cn2nc(C)c(Br)c2C)CC1 | 116.5
33 | Cc1nccc(CNS(=O)(=O)N(C)Cc2ccc(Cl)cc2)n1 | -3.155
34 | CNc1cnc(CC2COCCN(CCOc3ccccc3)C2)cn1 (configuration not stated) | 158.8
35 | CCOc1ccccc1Oc1ccc(CN)cn1 | 5.762
36 | CC(C)CCN1CCc2[nH]nc(C(=O)N3CCCC3C)c2C1.O=C(O)C(F)(F)F (configuration not stated) | -10.1
37 | CN1C[C@@H](O)[C@]2(CCN(C(=O)OCc3ccccc3)C2)S1(=O)=O | 96.78
38 | Cc1cc(C)n(CCCN(CCN2CCOCC2)Cc2ccco2)n1 | 110.7
39 | CCc1n[nH]c(C2CN(C(=O)c3csnn3)CCO2)n1 (configuration not stated) | 5.505
40 | CN(C)CCCC(=O)N1C[C@H]2CC[C@@H]1CN(Cc1ccccc1)C2 | -3.863
41 | Cc1ccc(CN(C)C(=O)CN2CCCC2Cn2cncn2)cc1 (configuration not stated) | -14.18
42 | CCn1nc(C)cc1C(=O)N1C[C@@H]2C[C@@H](c3nnc(C)[nH]3)O[C@@H]2C1 | 102
43 | CCn1ncc2c1CN(C(=O)c1cc(C)oc1C)CC2COC.O=C(O)C(F)(F)F (configuration not stated) | -2.484
44 | Cn1cc(CCC(=O)NS(=O)(=O)N2CCCc3ccccc32)cn1 | -16.6
45 | COc1cccc(OCC(=O)N(C)c2cccnc2N(C)C)c1 | 85.27
46 | Cc1nnc([C@]23COC[C@H]2CN(Cc2cccs2)C3)o1.O=C(O)C(F)(F)F | 0.3646
47 | CC(C)C(=O)N1CCC12CCCN(C(=O)c1ccccc1)C2 (configuration not stated) | -15.79
48 | c1[nH]c(CC2CCCC2)nc1CN1CCCC2(CCOC2)C1 (configuration not stated) | -3.102

Row | Structure (SMILES) | Percent Effect [%]
49 | CC(C)N1CCO[C@H]2CN(S(=O)(=O)c3ccc(C#N)cc3)C[C@H]21 | -6.179
50 | CC(C)S(=O)(=O)C(C)C(=O)Nc1ccc2oc(C3CC3)nc2c1 (configuration not stated) | -8.387
51 | CN(CCc1ccncc1)C(=O)c1sccc1OC(F)F | -13.92
52 | Cc1cc(C)c2c(N3CCN(Cc4ncccc4C)CC3)ncnc2n1 | -39.06
53 | CC(=O)N[C@@H]1CN(C(=O)CC2CC2)C[C@H]1O | 207.4
54 | COc1ccc(CN2CCC3(CC2)CC(c2cccnc2)CO3)cc1.O=C(O)C(F)(F)F.O=C(O)C(F)(F)F (configuration not stated) | 103.1
55 | Cc1cc(C)n(CC2CCCN2CC(=O)NC2CCOCC2)n1 (configuration not stated) | -0.8879
56 | Cc1ccc(NC(=O)[C@H]2C[C@H](C(=O)O)CN(CC3CC3)C2)cn1 | 109.3
57 | O=C(NCc1ccnc(-n2cccn2)c1)C1CC(=O)N(CC2CC2)C1 (configuration not stated) | 153.4
58 | CC[C@H]1COCCN1C(=O)c1cnc(-c2ccccc2)nc1C | -84.76
59 | Cc1csc2c(=O)n3c(nc12)CCN(C(=O)c1ccccn1)CC3 | 118.3
60 | COc1c(CNCc2ccc(N3CCOCC3)cc2)c(C)nn1C | -35.64
61 | CS(=O)(=O)CCN1CCSCC1c1ccc(Cl)cc1 (configuration not stated) | -3.973
62 | Cn1cc(C(O)CNC(=O)c2ccc(F)cc2Cl)cn1 (configuration not stated) | 121.3
63 | CN(C)C(=O)COCc1cncc2c1CCN(Cc1nccn1C)C2 | -3.709
64 | CNC(=O)[C@@H](c1ccccc1F)N1CCC[C@H]1C(=O)NC1CCCC1.Cl | 0.555
65 | Cc1cnc(CN2CCC(N(C)Cc3nnc(C)n3C)C2)cn1 (configuration not stated) | 0.1518
66 | O=C(c1ccsc1)N1CCN(CC(O)c2cccc(F)c2)CC1 (configuration not stated) | 8.058
67 | Cc1cc(C(=O)N2CCc3nnc(N)cc3C2)c(C)n1C1CC1 | 6.232
68 | CCN1C(=O)CCC12CCCN(S(=O)(=O)c1cccc(C)c1)CC2 (configuration not stated) | -13.05
69 | CCc1ncc(C(=O)N2CCOCC2c2c(C)n[nH]c2C)s1 (configuration not stated) | 6.424
70 | Cn1c(Cn2ccnc2)nnc1C1CCCN(Cc2ccncc2)C1 (configuration not stated) | -0.06506
71 | Cc1nc(CN2CCC3(CCN(Cc4cnn(C)c4)C3)C2=O)cs1 (configuration not stated) | 104.5
72 | COC(=O)NCC(=O)NCC(C)(C)c1cccc(Br)c1 | -15.07
